Legend:
[1] = target: Tyrosine-protein kinase receptor UFO (Homo sapiens) (UniProt P30530); conditions: at 1 µM
[2] = target: Tyrosine-protein kinase Blk (Homo sapiens) (UniProt P51451); conditions: at 0.1 µM
[3] = target: Tyrosine-protein kinase Blk (Homo sapiens) (UniProt P51451); conditions: at 1 µM
[4] = target: T1, Cytoplasmic tyrosine-protein kinase BMX (Homo sapiens) (UniProt P51813); conditions: at 0.1 µM
T1 sequence (whole entry): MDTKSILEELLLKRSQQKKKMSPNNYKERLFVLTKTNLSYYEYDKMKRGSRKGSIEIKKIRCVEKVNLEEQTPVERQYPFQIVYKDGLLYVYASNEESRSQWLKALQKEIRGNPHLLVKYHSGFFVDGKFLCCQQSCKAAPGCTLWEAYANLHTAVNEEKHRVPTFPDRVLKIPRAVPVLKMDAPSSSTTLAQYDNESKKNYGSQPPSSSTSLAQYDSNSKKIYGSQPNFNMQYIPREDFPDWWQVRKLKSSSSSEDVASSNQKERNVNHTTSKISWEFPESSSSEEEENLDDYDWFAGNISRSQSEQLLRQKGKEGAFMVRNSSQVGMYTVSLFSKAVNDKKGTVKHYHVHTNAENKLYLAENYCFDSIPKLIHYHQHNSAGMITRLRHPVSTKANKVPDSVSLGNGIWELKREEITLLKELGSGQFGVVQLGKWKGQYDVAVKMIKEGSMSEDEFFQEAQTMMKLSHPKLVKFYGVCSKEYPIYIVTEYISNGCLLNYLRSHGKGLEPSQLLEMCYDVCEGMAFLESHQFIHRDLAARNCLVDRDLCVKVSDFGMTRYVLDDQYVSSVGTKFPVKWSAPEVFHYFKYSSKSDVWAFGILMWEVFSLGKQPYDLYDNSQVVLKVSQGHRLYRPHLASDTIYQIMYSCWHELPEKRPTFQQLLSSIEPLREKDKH

[5] = target: T1, Cytoplasmic tyrosine-protein kinase BMX (Homo sapiens); conditions: at 1 µM
[6] = target: Protein-tyrosine kinase 6 (Homo sapiens) (UniProt Q13882); conditions: at 0.1 µM
[7] = target: Protein-tyrosine kinase 6 (Homo sapiens) (UniProt Q13882); conditions: at 1 µM
[8] = target: Tyrosine-protein kinase BTK (Homo sapiens) (UniProt Q06187); conditions: at 0.1 µM
[9] = target: Tyrosine-protein kinase BTK (Homo sapiens) (UniProt Q06187); conditions: at 1 µM
[10] = target: Tyrosine-protein kinase CSK (Homo sapiens) (UniProt P41240); conditions: at 0.1 µM
[11] = target: Tyrosine-protein kinase CSK (Homo sapiens) (UniProt P41240); conditions: at 1 µM
[12] = target: T2, Discoidin domain-containing receptor 2 (Homo sapiens) (UniProt Q16832); conditions: at 0.1 µM
T2 sequence (whole entry): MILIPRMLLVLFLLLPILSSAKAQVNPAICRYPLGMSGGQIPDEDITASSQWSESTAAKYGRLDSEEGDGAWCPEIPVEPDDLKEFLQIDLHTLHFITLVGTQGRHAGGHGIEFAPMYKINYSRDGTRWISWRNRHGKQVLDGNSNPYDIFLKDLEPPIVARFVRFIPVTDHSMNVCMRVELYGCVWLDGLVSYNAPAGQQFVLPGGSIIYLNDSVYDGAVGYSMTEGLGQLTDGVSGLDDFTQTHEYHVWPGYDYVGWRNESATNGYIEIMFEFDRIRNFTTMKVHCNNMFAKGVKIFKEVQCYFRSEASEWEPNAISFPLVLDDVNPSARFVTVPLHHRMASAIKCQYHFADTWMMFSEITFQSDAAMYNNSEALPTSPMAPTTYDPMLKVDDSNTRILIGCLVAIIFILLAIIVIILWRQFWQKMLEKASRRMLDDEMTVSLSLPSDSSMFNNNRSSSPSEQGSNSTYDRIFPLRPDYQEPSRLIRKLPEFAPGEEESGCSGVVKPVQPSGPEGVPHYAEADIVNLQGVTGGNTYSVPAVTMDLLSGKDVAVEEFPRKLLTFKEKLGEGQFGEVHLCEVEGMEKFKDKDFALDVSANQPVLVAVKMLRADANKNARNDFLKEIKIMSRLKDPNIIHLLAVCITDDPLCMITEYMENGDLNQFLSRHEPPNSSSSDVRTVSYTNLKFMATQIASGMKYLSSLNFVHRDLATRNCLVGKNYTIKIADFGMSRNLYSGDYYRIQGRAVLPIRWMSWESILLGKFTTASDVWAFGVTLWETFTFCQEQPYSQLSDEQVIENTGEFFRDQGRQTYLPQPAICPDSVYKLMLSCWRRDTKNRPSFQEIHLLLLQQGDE

[13] = target: T2, Discoidin domain-containing receptor 2 (Homo sapiens); conditions: at 1 µM
[14] = target: Epidermal growth factor receptor (Homo sapiens) (UniProt P00533); conditions: at 0.1 µM
[15] = target: Epidermal growth factor receptor (Homo sapiens) (UniProt P00533); conditions: at 1 µM
[16] = test system: Epidermal growth factor receptor (Homo sapiens), P00533 [L858R]; conditions: at 0.1 µM
[17] = test system: Epidermal growth factor receptor (Homo sapiens), P00533 [L858R]; conditions: at 1 µM
[18] = test system: Epidermal growth factor receptor (Homo sapiens), P00533 [L861Q]; conditions: at 0.1 µM
[19] = test system: Epidermal growth factor receptor (Homo sapiens), P00533 [L861Q]; conditions: at 1 µM
[20] = test system: Epidermal growth factor receptor (Homo sapiens), P00533 [T790M]; conditions: at 0.1 µM

Chain of Epidermal growth factor receptor (Homo sapiens), P00533 [L861Q] (P00533 whole entry L861Q): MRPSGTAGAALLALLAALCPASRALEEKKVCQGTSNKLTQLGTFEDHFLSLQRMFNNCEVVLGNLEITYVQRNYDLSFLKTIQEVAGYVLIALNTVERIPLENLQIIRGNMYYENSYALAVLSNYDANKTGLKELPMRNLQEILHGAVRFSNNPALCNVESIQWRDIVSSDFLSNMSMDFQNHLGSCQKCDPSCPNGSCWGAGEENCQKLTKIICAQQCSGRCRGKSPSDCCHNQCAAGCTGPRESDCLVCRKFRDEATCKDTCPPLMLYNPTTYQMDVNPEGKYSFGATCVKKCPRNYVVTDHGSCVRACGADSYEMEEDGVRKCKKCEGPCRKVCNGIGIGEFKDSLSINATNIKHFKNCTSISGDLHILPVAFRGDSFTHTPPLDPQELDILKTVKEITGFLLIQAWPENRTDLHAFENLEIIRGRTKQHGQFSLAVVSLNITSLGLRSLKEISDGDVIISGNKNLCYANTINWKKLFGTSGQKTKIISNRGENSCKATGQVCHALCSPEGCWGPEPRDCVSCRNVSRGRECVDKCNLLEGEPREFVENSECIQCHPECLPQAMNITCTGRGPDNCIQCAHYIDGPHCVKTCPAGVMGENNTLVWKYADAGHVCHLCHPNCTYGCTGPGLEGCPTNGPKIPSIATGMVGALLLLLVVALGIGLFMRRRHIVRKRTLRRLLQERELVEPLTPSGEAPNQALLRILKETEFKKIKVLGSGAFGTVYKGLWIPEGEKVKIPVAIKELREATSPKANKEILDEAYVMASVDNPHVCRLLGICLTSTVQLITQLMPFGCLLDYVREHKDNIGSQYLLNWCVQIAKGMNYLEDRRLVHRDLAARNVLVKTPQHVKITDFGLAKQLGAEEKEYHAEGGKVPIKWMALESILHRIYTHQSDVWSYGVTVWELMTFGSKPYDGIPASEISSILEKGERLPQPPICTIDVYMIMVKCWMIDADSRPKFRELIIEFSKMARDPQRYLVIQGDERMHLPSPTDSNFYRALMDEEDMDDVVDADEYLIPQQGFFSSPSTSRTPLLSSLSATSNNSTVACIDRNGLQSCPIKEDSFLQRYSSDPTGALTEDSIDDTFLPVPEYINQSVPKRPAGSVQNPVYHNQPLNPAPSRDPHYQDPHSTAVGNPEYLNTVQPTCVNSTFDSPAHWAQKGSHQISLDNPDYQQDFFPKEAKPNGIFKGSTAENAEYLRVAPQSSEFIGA
Chain of Tyrosine-protein kinase CSK (Homo sapiens) (P41240 2-450 limits assumed): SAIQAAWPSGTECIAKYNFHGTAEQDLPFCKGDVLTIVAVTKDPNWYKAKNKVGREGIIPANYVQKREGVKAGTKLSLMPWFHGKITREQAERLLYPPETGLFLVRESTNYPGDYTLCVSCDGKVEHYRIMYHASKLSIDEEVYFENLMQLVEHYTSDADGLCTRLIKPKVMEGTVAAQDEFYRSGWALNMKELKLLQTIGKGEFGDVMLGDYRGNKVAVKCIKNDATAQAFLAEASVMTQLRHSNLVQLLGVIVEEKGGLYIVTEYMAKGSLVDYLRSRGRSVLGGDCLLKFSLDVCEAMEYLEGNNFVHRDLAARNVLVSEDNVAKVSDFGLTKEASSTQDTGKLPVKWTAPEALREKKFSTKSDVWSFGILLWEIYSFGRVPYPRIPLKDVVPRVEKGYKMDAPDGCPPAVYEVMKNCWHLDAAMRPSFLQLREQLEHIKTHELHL
Chain of Epidermal growth factor receptor (Homo sapiens) (P00533 whole entry): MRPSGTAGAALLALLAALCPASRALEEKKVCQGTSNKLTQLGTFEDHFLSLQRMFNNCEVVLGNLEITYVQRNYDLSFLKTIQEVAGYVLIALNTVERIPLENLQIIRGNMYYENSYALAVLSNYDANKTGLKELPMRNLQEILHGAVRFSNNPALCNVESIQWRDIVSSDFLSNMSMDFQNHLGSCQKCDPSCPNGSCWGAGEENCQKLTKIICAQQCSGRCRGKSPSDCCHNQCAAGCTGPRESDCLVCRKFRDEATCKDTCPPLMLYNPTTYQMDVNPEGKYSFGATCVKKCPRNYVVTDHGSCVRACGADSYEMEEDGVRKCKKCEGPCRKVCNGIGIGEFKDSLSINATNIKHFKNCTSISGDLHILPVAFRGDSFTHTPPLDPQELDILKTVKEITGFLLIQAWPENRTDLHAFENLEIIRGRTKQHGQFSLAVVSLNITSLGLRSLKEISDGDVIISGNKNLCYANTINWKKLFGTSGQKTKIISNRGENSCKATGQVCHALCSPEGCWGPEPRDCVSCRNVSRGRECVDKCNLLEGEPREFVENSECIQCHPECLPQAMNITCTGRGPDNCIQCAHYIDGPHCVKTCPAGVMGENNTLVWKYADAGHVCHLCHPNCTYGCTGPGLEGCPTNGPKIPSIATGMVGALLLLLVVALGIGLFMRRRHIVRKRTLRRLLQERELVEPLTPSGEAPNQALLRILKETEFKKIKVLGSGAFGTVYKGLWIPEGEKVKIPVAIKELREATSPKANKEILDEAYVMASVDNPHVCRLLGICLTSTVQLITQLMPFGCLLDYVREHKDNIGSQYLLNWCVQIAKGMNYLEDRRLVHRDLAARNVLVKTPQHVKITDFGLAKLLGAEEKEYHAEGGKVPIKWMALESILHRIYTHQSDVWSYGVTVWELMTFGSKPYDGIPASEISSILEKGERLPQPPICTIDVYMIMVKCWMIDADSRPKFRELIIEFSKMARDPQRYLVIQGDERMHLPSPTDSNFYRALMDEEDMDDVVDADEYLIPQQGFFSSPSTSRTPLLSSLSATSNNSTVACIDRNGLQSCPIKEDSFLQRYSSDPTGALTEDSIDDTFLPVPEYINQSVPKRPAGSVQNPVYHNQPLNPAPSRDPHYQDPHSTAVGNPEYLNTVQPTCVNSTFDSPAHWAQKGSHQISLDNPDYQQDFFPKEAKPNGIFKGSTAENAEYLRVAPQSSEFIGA
Chain of Protein-tyrosine kinase 6 (Homo sapiens) (Q13882 whole entry, looked up): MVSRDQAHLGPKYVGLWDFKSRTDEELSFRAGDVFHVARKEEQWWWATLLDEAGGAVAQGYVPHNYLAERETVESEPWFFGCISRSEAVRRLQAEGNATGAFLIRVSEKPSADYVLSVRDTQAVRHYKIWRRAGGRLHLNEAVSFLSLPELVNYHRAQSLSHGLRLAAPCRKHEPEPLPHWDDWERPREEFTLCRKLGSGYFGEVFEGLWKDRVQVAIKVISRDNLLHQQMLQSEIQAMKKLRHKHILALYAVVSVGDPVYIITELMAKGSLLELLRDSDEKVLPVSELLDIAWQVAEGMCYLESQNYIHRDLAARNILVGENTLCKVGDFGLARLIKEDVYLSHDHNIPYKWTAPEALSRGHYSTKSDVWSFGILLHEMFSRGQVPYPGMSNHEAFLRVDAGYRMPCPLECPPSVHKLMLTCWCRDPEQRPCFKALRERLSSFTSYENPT
Chain of Tyrosine-protein kinase BTK (Homo sapiens) (Q06187 whole entry): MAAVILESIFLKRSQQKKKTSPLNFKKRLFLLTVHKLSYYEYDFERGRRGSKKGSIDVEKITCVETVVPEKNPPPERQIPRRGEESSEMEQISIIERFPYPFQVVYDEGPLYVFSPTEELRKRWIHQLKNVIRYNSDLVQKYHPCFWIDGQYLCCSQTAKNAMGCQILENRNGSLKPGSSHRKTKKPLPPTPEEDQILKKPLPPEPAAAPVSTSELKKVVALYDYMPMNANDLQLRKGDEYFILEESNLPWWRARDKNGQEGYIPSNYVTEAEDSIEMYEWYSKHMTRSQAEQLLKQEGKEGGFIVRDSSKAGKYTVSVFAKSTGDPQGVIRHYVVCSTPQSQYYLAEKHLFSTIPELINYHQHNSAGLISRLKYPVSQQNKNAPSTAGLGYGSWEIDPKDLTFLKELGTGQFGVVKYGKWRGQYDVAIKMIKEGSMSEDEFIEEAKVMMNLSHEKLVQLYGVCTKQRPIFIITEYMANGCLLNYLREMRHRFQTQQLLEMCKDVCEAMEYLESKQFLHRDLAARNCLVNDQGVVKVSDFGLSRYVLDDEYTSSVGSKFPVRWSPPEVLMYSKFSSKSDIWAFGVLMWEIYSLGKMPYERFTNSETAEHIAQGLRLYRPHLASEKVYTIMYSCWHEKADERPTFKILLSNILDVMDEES
Chain of Tyrosine-protein kinase Blk (Homo sapiens) (P51451 2-505 limits assumed): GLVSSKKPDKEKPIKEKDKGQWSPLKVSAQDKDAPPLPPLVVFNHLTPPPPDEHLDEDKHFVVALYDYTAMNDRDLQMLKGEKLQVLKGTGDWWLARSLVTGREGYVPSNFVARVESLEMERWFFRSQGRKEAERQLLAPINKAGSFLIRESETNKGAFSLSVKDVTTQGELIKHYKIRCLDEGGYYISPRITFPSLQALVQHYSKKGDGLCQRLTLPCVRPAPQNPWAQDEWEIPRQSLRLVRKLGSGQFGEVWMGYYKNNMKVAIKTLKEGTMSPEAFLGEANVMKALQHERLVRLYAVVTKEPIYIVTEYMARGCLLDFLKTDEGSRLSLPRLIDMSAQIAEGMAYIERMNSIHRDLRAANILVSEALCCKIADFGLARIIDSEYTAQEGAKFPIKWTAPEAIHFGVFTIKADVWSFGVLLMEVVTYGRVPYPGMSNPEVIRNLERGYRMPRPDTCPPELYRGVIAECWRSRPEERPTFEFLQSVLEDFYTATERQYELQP

| Structure (SMILES) | inhibition [1] [%] | inhibition [2] [%] | inhibition [3] [%] | inhibition [4] [%] | inhibition [5] [%] | inhibition [6] [%] | inhibition [7] [%] | inhibition [8] [%] | inhibition [9] [%] | inhibition [10] [%] | inhibition [11] [%] | inhibition [12] [%] | inhibition [13] [%] | inhibition [14] [%] | inhibition [15] [%] | inhibition [16] [%] | inhibition [17] [%] | inhibition [18] [%] | inhibition [19] [%] | inhibition [20] [%] |
| --- | --- | --- | --- | --- | --- | --- | --- | --- | --- | --- | --- | --- | --- | --- | --- | --- | --- | --- | --- | --- |
| CCn1c(-c2nonc2N)nc2cncc(C(=O)N3CC[C@H](N)C3)c21 | -4.01 | 2.69 | 3.09 | 2.23 | 0.56 | 4.5 | 8.63 | -0.23 | -1.15 | 5.91 | 5.06 | 1.43 | 1.61 | 0.8 | 2.64 | 3.22 | 5.35 | 3.58 | 4.5 | 2.65 |
| COc1cc2ncn(-c3cc(OCc4ccccc4Cl)c(C(N)=O)s3)c2cc1OC | 2.44 | 1 | 23.1 | 1.94 | 4.4 | 0.65 | 7.77 | -0.87 | 1.14 | 0.5 | 4.61 | 0.71 | 0.75 | 2.48 | 8.81 | 1.49 | 13.4 | -0.11 | 5.11 | -1.99 |
| Nc1ncnc2occ(-c3ccc(NC(=O)Nc4cc(C(F)(F)F)cc(C(F)(F)F)c4)cc3)c12 | 22.1 | 2.66 | 36.5 | 4.42 | 49.9 | 1.52 | 2.35 | 2.44 | 9.01 | 3.53 | 20.6 | 67.7 | 84.4 | 0.56 | 0.39 | 1.34 | -2.77 | 2.29 | -2.09 | 1.48 |
| Fc1cccc(COc2ccc(Nc3ncnc4cc(-c5ccc[nH]5)sc34)cc2Cl)c1 | -0.12 | -2.62 | 0.69 | 2.13 | 1.82 | 1.55 | 6.36 | -5.43 | -4.27 | 2.68 | 1.12 | 0.15 | -1 | 66.2 | 77.3 | 32.5 | 82.9 | 37.8 | 71.8 | 0.21 |
| CC1=C(C(=O)Nc2ccc3[nH]ncc3c2)C(c2ccc(F)cc2)NC(=O)N1 (stereo not given) | -2.9 | 0.5 | 3.91 | -3.23 | 1.24 | 1.78 | 5.55 | -0.15 | -1.83 | 0.78 | 1.35 | 0.44 | 0.08 | -0.6 | 1.27 | 3.85 | 4.77 | 2.31 | 1.33 | 0.71 |
| CN(C)c1cc2c(Nc3ccc4nc(Cc5ccccc5)[nH]c4c3)ncnc2cn1 | -3.19 | 5.31 | 26.3 | 1.17 | 21.5 | 4.68 | 6.35 | 1.64 | 4.82 | 17.4 | 55.3 | 3.16 | 7.23 | 66.6 | 77.6 | 16.1 | 48.1 | 27.3 | 40.3 | 3.48 |
| CCn1c(-c2nonc2N)nc2cnc(Oc3cccc(NC(=O)c4ccc(OCCN5CCOCC5)cc4)c3)cc21 | -2.93 | 2.22 | 2.41 | 0.58 | 2.53 | 0.94 | 4.32 | -1.45 | -2.04 | 2.95 | 2.94 | 1.27 | -0.68 | 1.37 | 3 | 1.72 | 2.23 | 2.62 | 2.57 | 0.97 |
| Fc1cccc(COc2ccc(Nc3ncnc4sc(-c5cccs5)cc34)cc2Cl)c1 | 1.51 | 1.15 | 3.35 | 1.58 | 4.35 | -1.94 | 2.02 | -0.95 | -0.95 | 2.73 | 3.11 | -0.48 | 0.6 | – | – | – | – | – | – | – |
| CS(=O)(=O)CCNCc1nc(-c2ccc3ncnc(Nc4ccc(F)c(Cl)c4)c3c2)cs1 | 0.38 | 1.92 | 7.95 | 0.99 | 7.67 | 1.05 | 5.15 | 0.64 | 4.51 | 2.86 | 5.64 | 7.7 | 10.9 | – | – | – | – | – | – | – |
| CCc1cccc(NC(=O)Nc2ccc(Oc3ccc4nc(NC(=O)OC)[nH]c4c3)cc2)c1 | 25.5 | 2.34 | 0.6 | -1.67 | 1.67 | 1.3 | 1.76 | 1.67 | 1.57 | 4.01 | 3.75 | 78 | 80.2 | 8 | 7.33 | 2.52 | 5.42 | 0.96 | 2.05 | 1.06 |
| Nc1nc(-c2ccccn2)c(-c2ccc3ncccc3n2)s1 | -4.26 | 2.58 | 1.8 | -0.49 | 3.73 | 2.76 | 7.02 | 1.06 | 0.04 | 9.09 | 4.7 | 3.14 | -1.29 | 1.32 | 1.23 | 3.43 | 2.31 | 1.79 | 4.31 | 1.91 |
| COc1ccc(COc2ccc(Cc3cnc(N)nc3N)cc2OC)cc1 | 8.25 | 0.45 | 0.47 | 0.39 | 2.06 | -1.66 | -1.6 | 0.23 | 3.61 | 0.54 | -3.17 | 8.57 | 8.13 | -0.51 | 5.41 | 0.93 | -1.26 | -1.47 | -1.95 | – |
| c1cnn2ncc(-c3ccnc(Nc4ccc5c(c4)OCCO5)n3)c2c1 | 10.1 | 3.13 | 9.58 | 1.58 | 14.5 | 6.27 | 13.7 | 1.69 | 3.99 | 4.46 | 14.9 | 2.85 | 2.07 | 1.88 | 4.28 | 3.09 | 11 | 3.71 | 5.7 | 2.81 |
| NS(=O)(=O)c1ccc(N/N=C2\C(=O)Nc3ccc(C(=O)NCCc4c[nH]cn4)cc32)cc1 | 9.57 | 4.25 | 17.2 | -1.78 | 6.53 | 7.16 | 5.31 | 1.88 | 1.29 | 8.17 | 9.56 | 1.41 | 5.19 | 2 | 4.43 | 5.09 | 5.32 | 3.18 | 3.48 | 2.7 |
